Measurements reported in PubChem BioAssay AID1159580 (chemical genetic matrix, 2015).
Screen size: about 5,500 compounds; about 2,000 (36%) were called active. Inconclusive results (about 18%) are left out. No stated cut-off is given here; in the data, active means normalized growth mostly below about 0.91 (no sharp cut-off); inconclusive means no clear call, values can overlap the other calls; inactive means mostly above about 0.92. This is one part of the list.

Test: chemical genetic growth profiling, strain panel (AID 1159580);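 further: tested at 20 µM; growth read once vehicle control cultures reached saturation at 30 °C; 1 = growth at the plate median or of vehicle wells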
Conditions: growth OD

Measured: normalized growth

O=C(O)COc1cc(Cl)c(Cl)cc1Cl
inactive: S. cerevisiae deletion strains, locus YJR075W, strain HOC1, stronger effect = lower value 1.01 | S. cerevisiae deletion strains, locus YKL009W, strain mrt4, stronger effect = lower value 1.05 | S. cerevisiae deletion strains, locus YKL068W, stronger effect = lower value 1.01 | S. cerevisiae deletion strains, locus YKL085W, strain MDH1 (second series), stronger effect = lower value 1.01 | S. cerevisiae deletion strains, locus YKL085W, strain MDH1, stronger effect = lower value 1.01 | S. cerevisiae deletion strains, locus YKL160W, strain elf1, stronger effect = lower value 1 | S. cerevisiae deletion strains, locus YKL190W, strain CNB1, stronger effect = lower value 0.995 | S. cerevisiae deletion strains, locus YKR001C, strain vps1, stronger effect = lower value 1.04 | S. cerevisiae deletion strains, locus YKR026C, strain gcn3, stronger effect = lower value 1 | S. cerevisiae deletion strains, locus YKR091W, strain srl3, stronger effect = lower value 1 | S. cerevisiae deletion strains, locus YLL001W, strain dnm1, stronger effect = lower value 1.01 | S. cerevisiae deletion strains, locus YLL026W, stronger effect = lower value 0.998 | S. cerevisiae deletion strains, locus YLL041C, strain sdh2, stronger effect = lower value 1 | S. cerevisiae deletion strains, locus YLR027C, strain aat2, stronger effect = lower value 1 | S. cerevisiae deletion strains, locus YLR039C, strain RIC1, stronger effect = lower value 1.06 | S. cerevisiae deletion strains, locus YLR058C, strain SHM2, stronger effect = lower value 1.01 | S. cerevisiae deletion strains, locus YLR102C, strain apc9, stronger effect = lower value 1.02 | S. cerevisiae deletion strains, locus YLR113W, strain HOG1, stronger effect = lower value 0.963 | S. cerevisiae deletion strains, locus YLR221C, strain rsa3, stronger effect = lower value 1 | S. cerevisiae deletion strains, locus YLR258W, strain gsy2, stronger effect = lower value 1.01 | S. cerevisiae deletion strains, locus YLR262C, strain YPT6 (second series), stronger effect = lower value 1.01 | S. cerevisiae deletion strains, locus YLR262C, strain YPT6, stronger effect = lower value 1.07 | S. cerevisiae deletion strains, locus YLR268W, strain sec22, stronger effect = lower value 1.02 | S. cerevisiae deletion strains, locus YLR320W, strain mms22, stronger effect = lower value 0.994 | S. cerevisiae deletion strains, locus YLR330W, strain CHS5, stronger effect = lower value 1.01 | S. cerevisiae deletion strains, locus YLR342W, strain FKS1 (second series), stronger effect = lower value 1.02 | S. cerevisiae deletion strains, locus YLR342W, strain FKS1, stronger effect = lower value 0.999 | S. cerevisiae deletion strains, locus YLR357W, strain rsc2, stronger effect = lower value 0.964 | S. cerevisiae deletion strains, locus YLR370C, strain arc18, stronger effect = lower value 1 | S. cerevisiae deletion strains, locus YLR371W, strain rom2, stronger effect = lower value 1.02 | S. cerevisiae deletion strains, locus YLR384C, strain iki3, stronger effect = lower value 1 | S. cerevisiae deletion strains, locus YLR418C, strain cdc73, stronger effect = lower value 1.04 | S. cerevisiae deletion strains, locus YML016C, strain PPZ1, stronger effect = lower value 1.01 | S. cerevisiae deletion strains, locus YML032C, strain rad52, stronger effect = lower value 1.02 | S. cerevisiae deletion strains, locus YML120C, strain ndi1, stronger effect = lower value 0.999 | S. cerevisiae deletion strains, locus YML124C, strain tub3, stronger effect = lower value 1.02 | S. cerevisiae deletion strains, locus YMR058W, strain fet3, stronger effect = lower value 1 | S. cerevisiae deletion strains, locus YMR078C, strain ctf18, stronger effect = lower value 1.03 | S. cerevisiae deletion strains, locus YMR125W, strain sto1, stronger effect = lower value 0.994 | S. cerevisiae deletion strains, locus YMR129W, stronger effect = lower value 1.01 | S. cerevisiae deletion strains, locus YMR205C, strain PFK2, stronger effect = lower value 0.992 | S. cerevisiae deletion strains, locus YMR223W, strain ubp8, stronger effect = lower value 1.02 | S. cerevisiae deletion strains, locus YMR231W, strain pep5, stronger effect = lower value 1.01 | S. cerevisiae deletion strains, locus YMR263W, strain SAP30, stronger effect = lower value 1.01 | S. cerevisiae deletion strains, locus YMR307W, strain GAS1, stronger effect = lower value 1.02 | S. cerevisiae deletion strains, locus YNL067W, strain RPL9B, stronger effect = lower value 1.01 | S. cerevisiae deletion strains, locus YNL071W, strain lat1, stronger effect = lower value 0.994 | S. cerevisiae deletion strains, locus YNL128W, strain TEP1, stronger effect = lower value 1.02 | S. cerevisiae deletion strains, locus YNL153C, strain GIM3, stronger effect = lower value 1 | S. cerevisiae deletion strains, locus YNL183C, strain NPR1, stronger effect = lower value 0.953 | S. cerevisiae deletion strains, locus YNL209W, strain ssb2, stronger effect = lower value 1 | S. cerevisiae deletion strains, locus YNL233W, strain BNI4, stronger effect = lower value 1.01 | S. cerevisiae deletion strains, locus YNL248C, strain rpa49, stronger effect = lower value 0.992 | S. cerevisiae deletion strains, locus YNL250W, strain rad50, stronger effect = lower value 1.03 | S. cerevisiae deletion strains, locus YNL271C, strain bni1, stronger effect = lower value 1.02 | S. cerevisiae deletion strains, locus YNL298W, strain CLA4, stronger effect = lower value 1.03 | S. cerevisiae deletion strains, locus YNL307C, strain MCK1, stronger effect = lower value 1.03 | S. cerevisiae deletion strains, locus YNL322C, strain KRE1 (second series), stronger effect = lower value 0.992 | S. cerevisiae deletion strains, locus YNL322C, strain KRE1, stronger effect = lower value 1.01 | S. cerevisiae deletion strains, locus YNR049C, strain mso1, stronger effect = lower value 0.988 | S. cerevisiae deletion strains, locus YNR052C, strain pop2, stronger effect = lower value 1.01 | S. cerevisiae deletion strains, locus YOL006C, strain TOP1, stronger effect = lower value 1.06 | S. cerevisiae deletion strains, locus YOL012C, strain htz1 1.75 | S. cerevisiae deletion strains, locus YOL147C, strain pex11, stronger effect = lower value 1.02 | S. cerevisiae deletion strains, locus YOR001W, strain rrp6, stronger effect = lower value 1 | S. cerevisiae deletion strains, locus YOR061W, strain CKA2, stronger effect = lower value 1.01 | S. cerevisiae deletion strains, locus YOR069W, strain VPS5, stronger effect = lower value 1.01 | S. cerevisiae deletion strains, locus YOR070C, strain gyp1, stronger effect = lower value 0.991 | S. cerevisiae deletion strains, locus YOR080W, strain dia2, stronger effect = lower value 0.988 | S. cerevisiae deletion strains, locus YOR083W, strain WHI5, stronger effect = lower value 1.01 | S. cerevisiae deletion strains, locus YOR106W, strain vam3, stronger effect = lower value 1.02 | S. cerevisiae deletion strains, locus YOR136W, strain idh2, stronger effect = lower value 1.02 | S. cerevisiae deletion strains, locus YOR144C, strain elg1, stronger effect = lower value 1.03 | S. cerevisiae deletion strains, locus YOR184W, strain ser1, stronger effect = lower value 1.03 | S. cerevisiae deletion strains, locus YOR231W, strain MKK1, stronger effect = lower value 1.01 | S. cerevisiae deletion strains, locus YOR265W, strain rbl2, stronger effect = lower value 0.998 | S. cerevisiae deletion strains, locus YOR270C, strain vph1, stronger effect = lower value 1.02 | S. cerevisiae deletion strains, locus YOR290C, strain snf2, stronger effect = lower value 1.02 | S. cerevisiae deletion strains, locus YOR316C, strain cot1, stronger effect = lower value 1.01 | S. cerevisiae deletion strains, locus YPL051W, strain arl3, stronger effect = lower value 0.999 | S. cerevisiae deletion strains, locus YPL055C, strain LGE1, stronger effect = lower value 1.03 | S. cerevisiae deletion strains, locus YPL078C, strain atp4, stronger effect = lower value 1 | S. cerevisiae deletion strains, locus YPL106C, strain sse1, stronger effect = lower value 0.973 | S. cerevisiae deletion strains, locus YPL240C, strain hsp82, stronger effect = lower value 1 | S. cerevisiae deletion strains, locus YPL241C, strain CIN2, stronger effect = lower value 1.01 | S. cerevisiae deletion strains, locus YPL256C, strain CLN2, stronger effect = lower value 1.04 | S. cerevisiae deletion strains, locus YPR119W, strain clb2, stronger effect = lower value 1.02 | S. cerevisiae deletion strains, locus YPR141C, strain kar3, stronger effect = lower value 1.03 | S. cerevisiae deletion strains, locus YPR163C, strain tif3, stronger effect = lower value 1.02 | S. cerevisiae deletion strains, locus YPR167C, strain met16, stronger effect = lower value 1.02 | S. cerevisiae deletion strains, strain wtn01, stronger effect = lower value 1.02 | S. cerevisiae strains, strain wild type, stronger effect = lower value 1.01
